# Results taken from the supplement of paper PMC8728848.
# Only a selection was taken, and the strongest signals are over-represented in it overall.
# B1: Gal 7 (Homo sapiens) (protein)
# chain: MSNVPHKSSLPEGIRPGTVLRIRGLVPPNASRFHVNLLCGEEGGSDAALHFNPRLDTSEVVFNSKEGGSWGREERGPGVPFGRGQPFEVLIIASDDGFKAVVGDAQYHHFRHRLPLARVRLVEVGGDVQLDSVRIF
# Assays:
# Experiment in all cases: glycan array binding signal (z-score within array); higher = stronger binding
# Settings in all cases: glycan notation: IUPAC condensed, linker removed
# [1] = target: Fuc(a1-2)Gal(b1-3)GlcNAc(b1-3)GalNAc
# Method in brief: (§1)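 Glycan array data came from 3228 arrays in the Consortium for Functional Glycomics database, and only arrays with an available protein sequence were kept. Glycan names were put into IUPAC-condensed notation, and columns mapping to the same glycan were averaged. The binding signal is a within-array Z-score, averaged across arrays of one protein sequence run at different concentrations or buffers and across linkers. A negative Z-score can be read as non-binding.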
# Fuc(a1-2)Gal(b1-4)Glc6S = target: Fuc(a1-2)Gal(b1-4)Glc6S
# Method in brief: as §1
# [2] = target: Fuc(a1-2)Gal(b1-4)GlcNAc(b1-3)Gal(b1-4)GlcNAc
# Method in brief: as §1
# [3] = target: Fuc(a1-2)Gal(b1-4)GlcNAc(b1-3)Gal(b1-4)GlcNAc(b1-2)Man(a1-3)[Fuc(a1-2)Gal(b1-4)GlcNAc(b1-3)Gal(b1-4)GlcNAc(b1-2)Man(a1-6)]Man(b1-4)GlcNAc(b1-4)GlcNAc
# Method in brief: as §1
# [4] = target: Fuc(a1-2)Gal(b1-4)GlcNAc(b1-3)Gal(b1-4)GlcNAc(b1-3)Gal(b1-4)GlcNAc
# Method in brief: as §1
# [5] = target: Fuc(a1-2)Gal(b1-4)GlcNAc(b1-3)GalNAc
# Method in brief: as §1
# [6] = target: Fuc(a1-2)[Gal(a1-3)]Gal(b1-4)GlcNAc(b1-3)[Fuc(a1-2)[Gal(a1-3)]Gal(b1-4)GlcNAc(b1-6)]GalNAc
# Method in brief: as §1
# [7] = target: Fuc(a1-2)[Gal(a1-4)]Gal(b1-4)GalNAc
# Method in brief: as §1
# [8] = target: Fuc(a1-2)[GalNAc(a1-4)]Gal(b1-4)GlcNAc
# Method in brief: as §1
# [9] = target: Fuc(a1-3)[Gal(b1-4)]GlcNAc(b1-4)Gal(b1-4)[Fuc(a1-3)]GlcNAc
# Method in brief: as §1
# Fuc(a1-4)GlcNAc = target: Fuc(a1-4)GlcNAc
# Method in brief: as §1
# Gal(a1-3)Gal(b1-3)Glc = target: Gal(a1-3)Gal(b1-3)Glc
# Method in brief: as §1
# [10] = target: Gal(a1-3)Gal(b1-4)GlcNAc(b1-6)GalNAc
# Method in brief: as §1
# [11] = target: Gal(a1-4)Gal(b1-3)GlcNAc(b1-2)Man(a1-3)[Gal(a1-4)Gal(b1-3)GlcNAc(b1-2)Man(a1-6)]Man(b1-4)GlcNAc(b1-4)GlcNAc
# Method in brief: as §1
# Gal(a1-4)Gal(b1-4)GlcNAc = target: Gal(a1-4)Gal(b1-4)GlcNAc
# Method in brief: as §1
# Gal(b1-3)Gal = target: Gal(b1-3)Gal
# Method in brief: as §1
# Gal(b1-3)Gal(b1-4)GlcNAc = target: Gal(b1-3)Gal(b1-4)GlcNAc
# Method in brief: as §1
# Gal(b1-3)GalNAc = target: Gal(b1-3)GalNAc
# Method in brief: as §1
# [12] = target: Gal(b1-3)GalNAc(b1-3)Gal(b1-4)GlcNAc
# Method in brief: as §1
# [13] = target: Gal(b1-3)GlcNAc(b1-3)GalNAc
# Method in brief: as §1
# [14] = target: Gal(b1-3)GlcNAc(b1-6)Gal(b1-4)GlcNAc
# Method in brief: as §1
# [15] = target: Gal(b1-3)[Fuc(a1-4)]GlcNAc(b1-3)Gal(b1-4)[Fuc(a1-3)]GlcNAc
# Method in brief: as §1
# [16] = target: Gal(b1-4)GalNAc(b1-3)[Fuc(a1-2)]Gal(b1-4)GlcNAc
# Method in brief: as §1
# Gal(b1-4)Glc6S = target: Gal(b1-4)Glc6S
# Method in brief: as §1
# [17] = target: Gal(b1-4)GlcNAc(b1-2)[Gal(b1-4)GlcNAc(b1-6)]Man(a1-6)[Gal(b1-4)GlcNAc(b1-2)Man(a1-3)]Man(b1-4)GlcNAc(b1-4)[Fuc(a1-6)]GlcNAc
# Method in brief: as §1
# [18] = target: Gal(b1-4)GlcNAc(b1-2)[Gal(b1-4)GlcNAc(b1-6)]Man(a1-6)[GlcNAc(b1-4)][Gal(b1-4)GlcNAc(b1-2)Man(a1-3)]Man(b1-4)GlcNAc(b1-4)GlcNAc
# Method in brief: as §1
# [19] = target: Gal(b1-4)GlcNAc(b1-3)Gal(b1-4)GlcNAc(b1-2)Man(a1-3)[Gal(b1-4)GlcNAc(b1-3)Gal(b1-4)GlcNAc(b1-2)Man(a1-6)]Man(b1-4)GlcNAc(b1-4)GlcNAc
# Method in brief: as §1
# [20] = target: Gal(b1-4)GlcNAc(b1-3)Gal(b1-4)GlcNAc(b1-3)Gal(b1-4)GlcNAc
# Method in brief: as §1
# [21] = target: Gal(b1-4)GlcNAc(b1-3)Gal(b1-4)GlcNAc(b1-3)Gal(b1-4)GlcNAc(b1-2)Man(a1-3)[Gal(b1-4)GlcNAc(b1-3)Gal(b1-4)GlcNAc(b1-3)Gal(b1-4)GlcNAc(b1-2)Man(a1-6)]Man(b1-4)GlcNAc(b1-4)[Fuc(a1-6)]GlcNAc
# Method in brief: as §1
binder,measurement,setting,value
B1,glycan array binding signal (z-score),[1],-0.125
same,glycan array binding signal (z-score),Fuc(a1-2)Gal(b1-4)Glc6S,0.834
same,glycan array binding signal (z-score),[2],5.81
same,glycan array binding signal (z-score),[3],5.09
same,glycan array binding signal (z-score),[4],7.12
same,glycan array binding signal (z-score),[5],0.082
same,glycan array binding signal (z-score),[6],-0.267
same,glycan array binding signal (z-score),[7],-0.319
same,glycan array binding signal (z-score),[8],-0.23
same,glycan array binding signal (z-score),[9],-0.214
same,glycan array binding signal (z-score),Fuc(a1-4)GlcNAc,-0.324
same,glycan array binding signal (z-score),Gal(a1-3)Gal(b1-3)Glc,1.04
same,glycan array binding signal (z-score),[10],-0.147
same,glycan array binding signal (z-score),[11],-0.011
same,glycan array binding signal (z-score),Gal(a1-4)Gal(b1-4)GlcNAc,-0.251
same,glycan array binding signal (z-score),Gal(b1-3)Gal,-0.328
same,glycan array binding signal (z-score),Gal(b1-3)Gal(b1-4)GlcNAc,-0.341
same,glycan array binding signal (z-score),Gal(b1-3)GalNAc,-0.006
same,glycan array binding signal (z-score),[12],0.962
same,glycan array binding signal (z-score),[13],0.04
same,glycan array binding signal (z-score),[14],-0.33
same,glycan array binding signal (z-score),[15],-0.289
same,glycan array binding signal (z-score),[16],-0.367
same,glycan array binding signal (z-score),Gal(b1-4)Glc6S,0.576
same,glycan array binding signal (z-score),[17],0.141
same,glycan array binding signal (z-score),[18],-0.186
same,glycan array binding signal (z-score),[19],2.23
same,glycan array binding signal (z-score),[20],0.945
same,glycan array binding signal (z-score),[21],4.99
